Screening results as filed in PubChem.
GLP1R ag = GLP-1 receptor (human) agonism | P43220 | AID 624172 | Potency, µM (doses to about 45.6 µM), most hits filed as activators | HEK293 GLP-1R CRE-luciferase, luminescence, 4-6 h; cells express a hypersensitive GLP-1R form | 380,000 compounds, 0.007% hits
VP16 counter = inhibits Gal4-VP16 luciferase reporter, ROR gamma counter-screen. Drosophila S2 Gal4-VP16 UAS-luciferase, luminescence, 20 h. Potency, µM (highest dose often 53.6 µM), usual class: inhibitors. 310,000 compounds, 3.5% hits. AID 2546;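 further: Gal4-VP16 expression switched on by copper sulfate through the metallothionein promoter; nearly all actives have a fitted effect of over 50% in size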
RORg inh = ROR gamma (mouse) transcription inhibition; P51450; Drosophila S2 Gal4-RORgamma UAS-luciferase reporter, 20 h; Potency, µM (highest dose often 53.6 µM), actives largely listed as inhibitors; 310,000 compounds, 5.4% hits; further: nearly all actives have a fitted effect of over 60% in size
Target sequence (P51450 whole entry, looked up, the tested form may be a part): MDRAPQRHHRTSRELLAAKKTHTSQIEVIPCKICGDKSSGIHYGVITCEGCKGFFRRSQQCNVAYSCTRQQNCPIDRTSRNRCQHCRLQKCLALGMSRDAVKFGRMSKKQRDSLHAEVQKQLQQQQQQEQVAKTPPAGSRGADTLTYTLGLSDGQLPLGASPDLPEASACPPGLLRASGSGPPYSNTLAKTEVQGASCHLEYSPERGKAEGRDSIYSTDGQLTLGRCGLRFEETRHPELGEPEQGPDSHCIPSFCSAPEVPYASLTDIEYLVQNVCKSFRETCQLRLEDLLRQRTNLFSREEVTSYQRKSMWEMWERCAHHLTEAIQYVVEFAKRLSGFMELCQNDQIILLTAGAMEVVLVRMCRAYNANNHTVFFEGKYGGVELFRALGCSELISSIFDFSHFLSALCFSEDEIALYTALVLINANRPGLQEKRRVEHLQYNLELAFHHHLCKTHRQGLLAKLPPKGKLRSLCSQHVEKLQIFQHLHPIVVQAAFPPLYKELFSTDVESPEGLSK
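Luminescence from a UAS-regulated Photinus luciferase reporter in stably transfected Drosophila Schneider cells is measured; decreased signal marks ROR gamma inhibition. Fusion expression is induced by 700 uM copper sulfate for 20 hr.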
HEK293 tox = cytotoxicity in counter-screen for GLP-1R inverse agonists; HEK293 cAMP-luciferase reporter cells, luminescence, 24 h; Potency, µM (highest dose often 38.3 µM), usual class: inhibitors; 410,000 compounds, 0.13% hits;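 further: loss of luciferase light is scored as toxicity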
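To flag toxic compounds, the library was rerun on cells for 24 hr at 37 deg C and 5% CO2. Viability-linked luminescence was captured 12 min after adding luciferase detection reagent.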
GLP-1R inv ag = inverse agonists of human GLP-1 receptor | P43220 | HEK293 GLP-1R CRE-luciferase, luminescence, 24 h; GLP-1R form is constitutively active | Potency, µM (doses to about 38.3 µM), most hits filed as inhibitors | 410,000 compounds, 1.6% hits | AID 624417; further: nearly all actives have a fitted effect of over 55% in size
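HEK293 cells stably co-expressing constitutively active GLP-1R and a cAMP-responsive luciferase reporter were seeded in DMEM with 10% Nu serum, given compounds after 12 h, and incubated 24 h at 37 deg C. Luminescence was then read.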
Each line names hits and unclear results; the compound was inactive in the other large screens; ! = not confirmed by another sample. Most compounds without a hit are left out; they make up all but 5.9% or so of the library. The call rests on the fitted dose curve; in most records, active means well fitted curve in the direction sought with a large enough effect; inconclusive means small, poorly fitted or top-dose-only effect, or another doubt; inactive means no such curve, though single readings can be large; an effect the other way counts as inactive or inconclusive.

COC(=O)Cn1c(C2CC(=O)N(c3c(C)cccc3C)C2)nc2ccccc21 (stereo not drawn)	none (no result: GLP1R ag, VP16 counter, RORg inh)
O=C(CCN1CCCCCC1)c1ccccc1	none
Cc1ccc(N2CC(c3nc(-c4ccc(Cl)cc4)no3)CC2=O)cc1F (stereo not drawn)	none (no result: GLP1R ag, VP16 counter, RORg inh)
CCCC[C@@H](CC)COC(=O)C[C@H](C(=O)OC[C@H](CC)CCCC)S(=O)(=O)O	none (no result: VP16 counter, RORg inh, HEK293 tox, GLP-1R inv ag)
CC(C)(CNC(=S)NCCc1ccccc1)CNC(=S)NCCc1ccccc1	VP16 counter 8.9µM, RORg inh inconclusive, GLP-1R inv ag inconclusive
CCN(CC)c1ccc(/C=N/NC(=O)c2ccoc2C)c(O)c1	VP16 counter 3.5µM, RORg inh 0.5µM, GLP-1R inv ag 3.5µM
CCOc1ccc(C(=O)C(CCC(CN(C)C)C(=O)c2ccc(OCC)cc2)CN(C)C)cc1 (stereo not drawn)	GLP-1R inv ag 1.6µM
CC(C)C[C@@H](CC(=O)N[C@@H](CCC(=O)O)CC(=O)O)NC(=O)[C@@H]1CNCC[C@H]1NC(=O)C[C@@H](NC(=O)C[C@H](Cc1c[nH]c2ccccc12)NC(=O)[C@@H]1CNCC[C@H]1N)C(C)C	none (no result: GLP1R ag, HEK293 tox, GLP-1R inv ag)
Cc1ccc(NCc2ccc(O)c3ncccc23)cc1	VP16 counter 1.8µM, RORg inh 1µM
COc1ccc(Oc2ncc3ncc(=O)n(C4CC4)c3n2)cc1	none (no result: GLP1R ag, HEK293 tox, GLP-1R inv ag)
CC(C)(Cc1ccc(O)cc1)NC(=O)SCc1ccccc1	RORg inh inconclusive, GLP-1R inv ag 13µM
CCCc1cc(N2CCN(C(=O)c3ccco3)CC2)n2c(nc3ccccc32)c1C#N	RORg inh 4.5µM, GLP-1R inv ag inconclusive
O=C(Nc1nccs1)c1ccc([N+](=O)[O-])cc1Cl	VP16 counter inconclusive, RORg inh 11µM
O=C1CCCC/C1=C/Nc1cccc(C(F)(F)F)c1	RORg inh inconclusive
CCn1ccc(C(=O)NC2=NCCS2)n1	none
CCOc1cc(C2c3c(n[nH]c3C)C(=O)N2c2ccc(C)cc2)ccc1O (stereo not drawn)	none
O=[N+]([O-])c1cc(/C=N/Nc2nc3ccccc3[nH]2)c(O)cc1O	VP16 counter 3.2µM, RORg inh 3.5µM, HEK293 tox inconclusive, GLP-1R inv ag inconclusive
CCn1cc(/C=N/NC(=O)c2ccc(C#N)cc2F)c2ccccc21	VP16 counter 10µM
CSc1cc(-c2ccc(Cl)cc2)c(C(=O)NN)s1	VP16 counter inconclusive, RORg inh 11µM
Cc1ccc(CN2CCC(C(=O)Nc3cccc(-c4cccc(F)c4)c3)CC2)o1	VP16 counter 10µM, GLP-1R inv ag inconclusive
CCN(c1cccc(C)c1)C(CNS(=O)(=O)c1ccccc1)c1ccccc1 (stereo not drawn)	GLP-1R inv ag inconclusive (no result: GLP1R ag, VP16 counter, RORg inh)
CCn1nc(NC(=O)C(C)(C)C)c2cc3cccc(C)c3nc21	GLP-1R inv ag 10µM
O=C(c1ccc2c(c1)OCO2)N1CCC2(CC1)Oc1ccc(F)cc1C(=O)C21CC(c2ccc(Cl)cc2)=NO1 (stereo not drawn)	none
CC(C)NC(=O)N1CCC(n2nccc2NC(=O)CCOc2ccccc2)CC1	none
CCN(CC)CCNC(=O)C(=O)NCC(c1ccc2c(c1)OCO2)N1CCOCC1 (stereo not drawn)	none (no result: GLP1R ag, VP16 counter, RORg inh)
C/C(CCC(=O)OC[C@@H]1O[C@H](C#Cc2ccccc2)C=C[C@@H]1Oc1ccc(C)cc1)=N/O[C@@H](C)CN1CCCc2nc(C)c(C)cc21	none (no result: GLP1R ag, HEK293 tox, GLP-1R inv ag)
CCOc1cccc(C2c3c(oc4ccccc4c3=O)C(=O)N2c2nc(C)c(C(=O)OC)s2)c1 (stereo not drawn)	none (no result: GLP1R ag, VP16 counter, RORg inh)
COc1cc(OC)cc(C(=O)NNC(=O)c2cc3ccccc3cc2O)c1	none
CC(C)(C)CC(C)(C)c1cc(Cc2cc(C(C)(C)CC(C)(C)C)cc(-n3nc4ccccc4n3)c2O)c(O)c(-n2nc3ccccc3n2)c1	none (no result: HEK293 tox, GLP-1R inv ag)
O=C(COc1ccccc1)Nc1ccccc1N1CCCCC1	GLP-1R inv ag 11µM
CNc1ncnc2ccc(-c3ccccc3C)cc12	VP16 counter inconclusive (no result: GLP1R ag, HEK293 tox, GLP-1R inv ag)
CC(C)c1ccc2oc3nc(N)c(C(=O)O)cc3c(=O)c2c1	VP16 counter 4µM!, RORg inh 7.9µM (no result: HEK293 tox, GLP-1R inv ag)
Cc1ccc(C(=O)OC/C(O)=C(\C#N)c2nc3ccccc3[nH]2)cc1S(=O)(=O)N1CCOCC1	VP16 counter inconclusive, RORg inh inconclusive, HEK293 tox inconclusive
Cc1cccc(NNC(=S)Nc2ccccc2)c1	HEK293 tox inconclusive, GLP-1R inv ag 5.62µM (no result: VP16 counter, RORg inh)
Cc1ccc(C(=O)NC(=S)NNC(=O)CCN2CCOCC2)cc1	RORg inh 11µM
Nc1ccc(N2CCN(c3ncc(C(F)(F)F)cc3Cl)CC2)c(C(F)(F)F)c1	GLP-1R inv ag inconclusive (no result: VP16 counter, RORg inh)
COCCNc1nc(C)nc2c1nc(-c1ccccc1)n2CCN1CCCC1	none (no result: GLP1R ag, HEK293 tox, GLP-1R inv ag)
CCc1ccc(S(=O)(=O)c2cn(C)c3cc(F)c(F)cc3c2=O)cc1	none (no result: GLP1R ag, VP16 counter, RORg inh)
COc1ccc(/C=N/OC/C(O)=C(\C#N)c2nc3ccccc3[nH]2)cc1	VP16 counter inconclusive, RORg inh 11µM
Cc1ccccc1NC(=O)CSc1nc(COc2ccccc2)nc2ccccc12	GLP-1R inv ag inconclusive
Nc1cc2nsnc2cc1Br	RORg inh 13µM
COc1cccc2c1CCC1=CC(=O)CC[C@@]12C	none (no result: GLP1R ag, HEK293 tox, GLP-1R inv ag)
COC(=O)c1ccc(NC(=O)C2CCN(c3ncnc4c3nc3n4CCCCC3)CC2)cc1	none (no result: GLP1R ag, VP16 counter, RORg inh)
Cc1cc(NC(=O)CN2C(=O)NC3(CCCCCC3)C2=O)ccc1Br	GLP-1R inv ag 10µM (no result: VP16 counter, RORg inh)
CCC(=O)NC(c1ccc([N+](=O)[O-])cc1)c1c(O)ccc2ccccc12 (stereo not drawn)	VP16 counter 11µM, RORg inh inconclusive
O=C(CCS(=O)(=O)c1ccccc1)Nc1cccc(-c2nc3ccccc3s2)c1	RORg inh inconclusive, HEK293 tox inconclusive, GLP-1R inv ag inconclusive
COc1ccc(S(=O)(=O)N2CCCCCC2)cc1C(=O)N(C)Cc1ccc(C(C)(C)C)cc1	VP16 counter inconclusive, GLP-1R inv ag 5.6µM
Cc1cc(NC(=O)CCn2c(=O)c3cccn3c3cccnc32)ccc1Br	none (no result: GLP1R ag, VP16 counter, RORg inh)
CC(C)c1cccc(C(C)C)c1OC(=O)[C@H]1OC(c2ccc(Br)cc2)=C[C@@H]1c1ccc(Br)cc1	GLP-1R inv ag 13µM (no result: VP16 counter, RORg inh)
Cc1cccc(Cn2c(C(=O)OC(C)C)cc3c2ccn3C)c1	GLP-1R inv ag 5µM
COC(=O)c1c(C)[nH]c(C(=O)OCc2ccc(F)cc2)c1C	none
CC1(C)CC2CC(C)(CN2C(=O)c2cc(-c3ccccc3)on2)C1 (stereo not drawn)	GLP-1R inv ag 2.8µM
COc1ccc(NC(=S)NC(NC(=O)c2ccccc2Cl)C(Cl)(Cl)Cl)c([N+](=O)[O-])c1 (stereo not drawn)	RORg inh inconclusive, GLP-1R inv ag inconclusive
CNc1nc(-c2ccccc2C)nc2ccccc12	none (no result: GLP1R ag, HEK293 tox, GLP-1R inv ag)
